# Assay results from the supplement of paper PMC10933113.
# Structures can show the parent of a compound that is named as a salt. ± gives the uncertainty stated by the source.
# Test system: THP-1
# Test: CD86 surface expression induction over DMSO control (% over DMSO); higher = stronger dendritic cell activation
# Settings: exposure time: 24 h
# Procedure: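 hCLAT-like CD54 and CD86 surface expression on THP1 cells after 24 h exposure at a single concentration (highest non-cytotoxic concentration, or 100-200 µM if not cytotoxic). Flow cytometry (iQue) was run on 5,000 live cells.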
row,SMILES,CD86 surface expression induction
1,OC[P+](CO)(CO)CO [Tetrakis(hydroxymethyl)phosphonium SO4] (100 µM),6.79 ± 11
2,"COc1ccc2[nH]cc(CCN(C(C)C)C(C)C)c2c1 [5-Methoxy-N,N-diisopropyltryptamine hydrochloride] (224.7 µM)",-4.94 ± 3.2
3,CCOCN(C(=O)CCl)c1c(C)cccc1CC [Acetochlor] (10 µM),90 ± 25
4,Fc1ccc(Oc2ccnc3cc(Cl)cc(Cl)c23)cc1 [Quinoxyfen] (200 µM),2.53 ± 5
5,CCOP(=S)(OCC)SC(CCl)N1C(=O)c2ccccc2C1=O (stereo not given) [Dialifor] (100 µM),0.69 ± 0.85
6,COP(=S)(OC)Oc1ccc(SC)c(C)c1 [Fenthion] (100 µM),-4.96 ± 3.4
7,CCC(C)(c1ccc(O)cc1)c1ccc(O)cc1 [Bisphenol B] (200 µM),4.76 ± 3
8,O=C(O)c1ccc(=O)[nH]c1 [6-Hydroxynicotinic acid] (100 µM),-4.7 ± 6.2
9,CN1C[C@H](C(=O)N[C@]2(C)O[C@@]3(O)[C@@H]4CCCN4C(=O)[C@H](Cc4ccccc4)N3C2=O)C=C2c3cccc4[nH]cc(c34)C[C@H]21 [Ergotamine D-tartrate*] (79 µM),63 ± 77
10,"CC(C)(C)C(=O)CCl [1-Chloro-3,3-dimethyl-butan-2-one] (200 µM)",-2.11 ± 2.4
11,CC(COc1ccc(Oc2ccccc2)cc1)Oc1ccccn1 (stereo not given) [Pyriproxyfen] (200 µM),-0.44 ± 4.1
12,CCNc1nc(NC(C)(C)C)nc(SC)n1 [Terbutryn] (100 µM),0.6 ± 2.4
13,Nc1ccc2ccccc2c1 [2-Naphthylamine] (100 µM),68.7 ± 65
14,O=C(N/N=C/c1ccc([N+](=O)[O-])o1)c1cc([N+](=O)[O-])cc([N+](=O)[O-])c1O [Nifursol] (200 µM),8.52 ± 13
15,O=C(CCl)c1ccccc1 [2-Chloroacetophenone] (100 µM),8.54 ± 19
16,"Nc1ccc(Cl)cc1N [4-Chloro-1,2-diaminobenzene*] (200 µM)",71.3 ± 120
17,NNC(N)=S [Thiosemicarbazide] (10 µM),-15.6 ± 6.4
18,O=[N+]([O-])c1ccc(Oc2ccc(C(F)(F)F)cc2[N+](=O)[O-])cc1 [Fluorodifen] (10 µM),-11.9 ± 9.2
19,"Cc1ccc(N=C=O)cc1N=C=O [Toluene-2,4-diisocyanate] (100 µM)",3.76 ± 8.7
20,c1ccc2sc(SNC3CCCCC3)nc2c1 [N-Cyclohexyl-2-benzothiazolesulfenamide] (100 µM),8.63 ± 9.4

row,SMILES,CD86 surface expression induction
1,"CCCCNC(=O)OCC#CI [Carbamic acid, butyl-, 3-iodo-2-propynyl ester] (10 µM)",-9.06 ± 2.4
2,NCCc1ccc(O)cc1 [Tyramine] (100 µM),-4.16 ± 4.5
3,CC(C)Nc1ccc(Nc2ccccc2)cc1 [N-Isopropyl-N'-phenyl-p-phenylenediamine] (10 µM),91.4 ± 6.8
4,Cc1ccc2c(c1N)C(=O)c1ccccc1C2=O [1-Amino-2-methylanthraquinone] (100 µM),102 ± 24
5,O=C(O)c1ccccc1C(=O)Nc1cccc2ccccc12 [Naptalam*] (200 µM),78.5 ± 110
6,c1cc(OCC2CO2)ccc1Cc1ccc(OCC2CO2)cc1 (stereo not given) [Bis[4-(glycidyloxy)phenyl]methane] (100 µM),7.56 ± 6.6
7,Nc1cc(Cl)ccc1O [2-Amino-4-chlorophenol] (200 µM),41.9 ± 31
8,"CN(C)c1ccc(N(C)C)cc1 [*N,N,N',N'-Tetramethyl-p-phenylenediamine] (200 µM)",52.4 ± 59
9,O=[N+]([O-])c1c(Cl)c(Cl)c(Cl)c(Cl)c1Cl [Pentachloronitrobenzene] (100 µM),55.3 ± 53
10,"O=[N+]([O-])c1cc([N+](=O)[O-])c2ccccc2c1 [1,3-Dinitronaphthalene] (200 µM)",2.95 ± 4.5
11,"Nc1ccc(Cl)cc1Cl [2,4-Dichloroaniline] (200 µM)",-3.25 ± 7.7
12,C[C@@H]1O[C@@H](O[C@H]2C[C@@H](O)[C@]3(CO)[C@H]4[C@H](O)C[C@]5(C)[C@@H](C6=CC(=O)OC6)CC[C@]5(O)[C@@H]4CC[C@]3(O)C2)[C@H](O)[C@H](O)[C@H]1O [Ouabain] (10 µM),51.7 ± 16
13,CCC(C)(CC)c1cc(NC(=O)c2c(OC)cccc2OC)on1 [Isoxaben] (200 µM),0.63 ± 1.4
14,"O=C(CCl)CCl [1,3-Dichloropropanone] (200 µM)",16.5 ± 17
15,COP(=S)(OC)Oc1nc(Cl)c(Cl)cc1Cl [Chlorpyrifos-methyl] (200 µM),17.7 ± 42
16,N#C/C=C/C#N [Fumaronitrile] (10 µM),-2.66 ± 6.7
17,"c1ccc(Nc2ccc(Nc3ccccc3)cc2)cc1 [N,N'-Diphenyl-p-phenylenediamine] (200 µM)",-11.2 ± 8.1
18,C=CC(=O)OCC(COC(=O)C=C)(COC(=O)C=C)COC(=O)C=C [Pentaerythritol tetraacrylate] (10 µM),8.9 ± 7.2
19,CCCCOCN(C(=O)CCl)c1c(CC)cccc1CC [Butachlor] (10 µM),-11.7 ± 10
20,"CN(C)c1ccc(N)cc1 [N,N-Dimethyl-p-phenylenediamine] (100 µM)",44.5 ± 46
